Consider ten compounds from publication PMC5540273 (PLoS ONE, 2017).

Where two headings read alike, the source gives them in different places.

Assay [1] has as its system T1, NIM1.
T1 construct: gene MGC42105
The note with it: concentration: 1 μM, replicates: in singlicate; n = 1.

Assay [2] deals with NLK. Particulars: concentration: 1 μM, replicates: in singlicate; n = 1.
For assay [3], the system named is T2, OSR1.
T2 construct: gene OXSR1
Particulars: concentration: 1 μM, replicates: in singlicate; n = 1.

Assay [4] concerns PAK1. Particulars: concentration: 1 μM, replicates: in singlicate; n = 1.
The subject of assay [5] is PAK2. The note with it: concentration: 1 μM, replicates: in singlicate; n = 1.
The test system of assay [6] is PAK3. The note with it: concentration: 1 μM, replicates: in singlicate; n = 1.
The test system of assay [7] is PAK4. Particulars: n = 1.
Assay [8] deals with PAK6. The note with it: n = 1.
The subject of assay [9] is PAK7. The note with it: concentration: 1 μM, replicates: in singlicate; n = 1.
The test system of assay [10] is T3, PCTK1.
T3 construct: gene CDK16
The note with it: concentration: 1 μM, replicates: in singlicate; n = 1.

Assay [11] relates to T4, PCTK2.
T4 construct: gene CDK17
Particulars: concentration: 1 μM, replicates: in singlicate; n = 1.

Assay [12] concerns T5, PCTK3.
T5 construct: gene CDK18
Particulars: concentration: 1 μM, replicates: in singlicate; n = 1.

Assay [13] relates to PDGFRA. Particulars: concentration: 1 μM, replicates: in singlicate; n = 1.
Assay [14] concerns PDGFRB. The note with it: concentration: 1 μM, replicates: in singlicate; n = 1.
Assay [15] relates to PDPK1. Particulars: concentration: 1 μM, replicates: in singlicate; n = 1.
The subject of assay [16] is PFTAIRE2. The note with it: concentration: 1 μM, replicates: in singlicate; n = 1.
In assay [17] the test system is T6, PFTK1.
T6 construct: gene CDK14
Particulars: concentration: 1 μM, replicates: in singlicate; n = 1.

For assay [18], the system named is PHKG1. The note with it: concentration: 1 μM, replicates: in singlicate; n = 1.
Assay [19] has as its system PHKG2. Particulars: concentration: 1 μM, replicates: in singlicate; n = 1.
For assay [20], the system named is PIK3C2B. The note with it: concentration: 1 μM, replicates: in singlicate; n = 1.
Setting [21] is: concentration: 1 μM, replicates: in singlicate.
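Further: KINOMEscan kinase panel screen.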

On to `CN(C)Cc1ccc(-c2ccc3c(Nc4ccc(Oc5ccccn5)cc4)ccnc3c2)o1` [GW567148], for which the “%Inh” value in assay [1] is listed as 23%; in assay [2] it was 0%; in assay [3], 15%; in [4], 0%; in assay [5], 0%; in assay [6], 22%. Further, the “%Inh” value is given as 0% in [7] (setting [21]); 0% in assay [8] (setting [21]); 0% in [9]; 3% in assay [10]; 0% in assay [11]; 0% in assay [12]. In addition, the “%Inh” value in [13] is on record as 82%; in [14] it was 98.7%; in assay [15] it was 0%; in assay [16], 0%; in [17], 0%; in [18] it was 2%. Besides, the “%Inh” value in [19] and in assay [20] was 0% throughout.
Take `Cc1ccc(S(=O)(=O)Nc2ccc(Nc3nccc(Nc4cccc5[nH]ncc45)n3)cc2)cc1` [GSK581271]: the “%Inh” value worked out at 26% in assay [1]; 56% in assay [2]; 13% in assay [3]; 14% in assay [4]; 12% in assay [5]; 35% in [6]. Further, the “%Inh” value turned out to be 0% in [7] (setting [21]); 18% in assay [8] (setting [21]); 0% in [9]; 2% in assay [10]; 0% in [11]; 12% in [12]. Also, the “%Inh” value in assay [13] is given as 0%; in [14], 73%; in assay [15] it was 0%; in assay [16], 12%; in [17], 10%; in [18], 0%. Also, the “%Inh” value in [19] and in assay [20] was 0% in each case.
Take `CSc1cccc2c(-c3ccncn3)c(-c3ccc(F)cc3)nn12` [GW514786]: the “%Inh” value in [1] amounted to 19%; in assay [2], 70%; in assay [3], 8%; in assay [4], 11%; in assay [5], 25%; in assay [6] it was 19%. For the same compound, the “%Inh” value in [7] (setting [21]) stood at 0%; in assay [8] (setting [21]), 3%; in assay [9] it was 0%; in [10], 2%; in assay [11], 0%; in assay [12], 14%. The “%Inh” value in assay [13] amounted to 0%; in assay [14] it was 7%; in assay [15], 0%; in [16], 20%; in [17] it was 28%; in assay [18] it was 12%. Also, the “%Inh” value in assay [19] and in [20] was 0% throughout.
Regarding `COCCOCCOc1cc2ncc3c4ccc(C#N)cc4[nH]c3c2cc1OC`, the “%Inh” value in assay [1] was 48%; in [2], 19%; in assay [3] it was 0%; in assay [4], 18%; in assay [5], 22%; in [6] it was 21%. Also, the “%Inh” value stood at 19% in assay [7] (setting [21]); 10% in assay [8] (setting [21]); 1% in assay [9]; 0% in assay [10]; 6% in assay [11]; 13% in assay [12]. The “%Inh” value in [13] is on record as 98.2%; in assay [14], 92.9%; in [15], 34%; in assay [16], 48%; in assay [17], 21%; in assay [18], 94.5%. The results for the “%Inh” value in [19] and in assay [20] were 97.7% and 0%, respectively.
With `COc1ccc(-c2coc3ccc(-c4nnc(SCc5ccc(OC)c(C(F)(F)F)c5)o4)cc23)cc1`, the “%Inh” value in [1] is listed as 0%; in assay [2], 10%; in assay [3] it was 3%; in [4], 0%; in assay [5] it was 3%; in [6], 22%. The “%Inh” value in assay [7] (setting [21]) came to 1%; in assay [8] (setting [21]), 17%; in assay [9], 3%; in assay [10], 0%; in assay [11], 9%; in [12] it was 9%. In addition, the “%Inh” value is 23% in assay [13]; 16% in [14]; 12% in assay [15]; 0% in assay [16]; 19% in [17]; 3% in assay [18]. In addition, the figures for the “%Inh” value in [19] and in assay [20] were 4% and 0%, respectively.
Regarding `COc1cc(Nc2nccc(N3CCC(NC(=O)Nc4cccc(C(C)=O)c4)C3)n2)cc(OC)c1OC` (centres unmarked) [GSK1379753], the “%Inh” value in assay [1] amounted to 11%; in [2], 21%; in assay [3] it was 6%; in [4], 0%; in assay [5] it was 0%; in assay [6], 100%. Further, the “%Inh” value is 0% in assay [7] (setting [21]); 7% in assay [8] (setting [21]); 13% in assay [9]; 10% in assay [10]; 26% in [11]; 0% in assay [12]. Besides, the “%Inh” value in assay [13] amounted to 0%; in [14], 77%; in assay [15] it was 0%; in [16] it was 0%; in assay [17], 23%; in [18], 0%. Besides, the “%Inh” value in assay [19] is recorded as 2%; in assay [20], 0%.
On to `O=C(Nc1n[nH]c2cc(-c3ccoc3)ccc12)C1CC1` [SB-738481], for which the “%Inh” value in assay [1] amounted to 100%; in assay [2] it was 4%; in assay [3], 0%; in assay [4], 0%; in assay [5], 15%; in [6], 18%. Besides, the “%Inh” value in assay [7] (setting [21]) was 0%; in assay [8] (setting [21]), 0%; in assay [9], 0%; in assay [10] it was 61%; in [11] it was 51%; in assay [12] it was 22%. Besides, the “%Inh” value in [13] came to 62%; in [14], 90%; in assay [15], 0%; in assay [16], 21%; in assay [17], 29%; in [18], 0%. In addition, the “%Inh” value is 0% in assay [19] and 7% in assay [20].
Turning to `Cl.Cl.NCC(C(=O)Nc1cc(Br)c(-c2ccnc3[nH]ccc23)s1)c1ccccc1` (centres unmarked) [GSK1269851], the “%Inh” value in assay [1] is given as 11%; in [2], 0%; in assay [3] it was 36%; in [4] it was 17%; in assay [5], 32%; in assay [6], 27%. For the same compound, the “%Inh” value in assay [7] (setting [21]) came out at 0%; in assay [8] (setting [21]) it was 0%; in assay [9], 51%; in assay [10] it was 11%; in assay [11], 6%; in [12], 0%. Moreover, the “%Inh” value came out at 0% in assay [13]; 38% in assay [14]; 0% in [15]; 24% in assay [16]; 28% in assay [17]; 49% in [18]. Besides, the “%Inh” value in [19] and in assay [20] was 0% each time.
Regarding `COc1cc(Nc2nccc(N3CCC(NC(=O)c4cc5ccccc5s4)C3)n2)cc(OC)c1OC` (centres unmarked) [GSK1379760], the “%Inh” value in assay [1] turned out to be 6%; in assay [2], 0%; in assay [3], 2%; in assay [4], 4%; in assay [5], 2%; in assay [6], 9%. In addition, the “%Inh” value in assay [7] (setting [21]) was found to be 0%; in assay [8] (setting [21]), 0%; in assay [9], 0%; in [10] it was 0%; in assay [11], 9%; in [12], 20%. In addition, the “%Inh” value in assay [13] came to 0%; in [14] it was 44%; in assay [15], 50%; in [16] it was 7%; in assay [17], 0%; in [18], 12%. Also, the “%Inh” value in [19] and in assay [20] was 0% throughout.
As for `CCn1c(-c2nonc2N)nc2c(C#CC(C)(C)O)ncc(OCCCCN)c21.O=C(O)C(F)(F)F.O=C(O)C(F)(F)F` [GSK507274], the “%Inh” value in assay [7] (1 µM) came to 98.1%; in assay [8] (1 µM), 89%.
